# Values joined by “and” are separate entries in the source; they are usually repeats but may differ in a detail not shown here. Identical values can stand only once. This is part of a sample that, as a whole, favours compounds with a hit. Of some 79,000 tested, about 15% had one in any assay. More than one record can exist for a structure, and the calls need not agree. Active and inactive are the calls of the source. Rule as the data show it: active = growth inhibition above about 70%; inactive = the rest.
# How the values were obtained:
# [1] = NCI Yeast Anticancer Drug Screen. Data for the rad52 strain (AID 147);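 also: 0% = growth of vehicle-treated control cultures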; details: S. cerevisiae rad52 mutant growth inhibition, stronger effect = higher value
# Method in brief: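 Inhibition of yeast growth, referenced to vehicle controls, was the measured output for a strain with defective DNA damage repair.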
# [2] = NCI Yeast Anticancer Drug Screen. Data for the wt1 strain (AID 149);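 also: 0% = growth of vehicle-treated wt1 cultures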; details: S. cerevisiae wt1 strain (SPY 50644) growth inhibition, stronger effect = higher value
# Method in brief: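 Measured: growth of wt1 yeast under compound versus vehicle treatment, reported as inhibition.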
# [3] = NCI Yeast Anticancer Drug Screen. Data for the rad50EPP+ strain (AID 151);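 also: 0% = growth of vehicle-treated control cultures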; details: S. cerevisiae rad50 mutant strain, stronger effect = higher value
# Method in brief: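 Genetically defined yeast (rad50EPP+, DNA damage repair alteration) is grown with compound, and inhibition of growth is expressed relative to vehicle-treated controls.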
# [4] = NCI Yeast Anticancer Drug Screen. Data for the mgt1 strain (AID 153); details: S. cerevisiae mgt1 mutant growth inhibition, stronger effect = higher value
# Method in brief: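 In the mgt1 strain, test compounds were added and growth inhibition was determined relative to vehicle-treated controls.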
# [5] = NCI Yeast Anticancer Drug Screen. Data for the rad50 strain (AID 155);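 also: 0% = growth of vehicle-only cultures of the same strain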; details: S. cerevisiae rad50 strain growth inhibition, stronger effect = higher value
# Method in brief: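 Growth of the mutant yeast was measured after compound exposure and referenced to vehicle-treated cultures.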
# [6] = NCI Yeast Anticancer Drug Screen. Data for the mec2-1 strain (AID 157); details: S. cerevisiae mec2-1 strain, stronger effect = higher value
# Method in brief: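 Each compound was tested on mec2-1 yeast, a strain altered in DNA damage repair or cell cycle control. Growth inhibition is reported relative to vehicle.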
# [7] = NCI Yeast Anticancer Drug Screen. Data for the rad14 strain (AID 159);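 also: 0% = growth of vehicle-treated control cultures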; details: S. cerevisiae rad14 strain growth inhibition, stronger effect = higher value
# Method in brief: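 Here, inhibition of yeast growth was measured after compound exposure, using a strain with a genetic defect in DNA damage repair and vehicle-treated cultures as the reference.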
# [8] = NCI Yeast Anticancer Drug Screen. Data for the sgs1 mgt1 strain (AID 161);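 also: 0% = growth of cultures given vehicle only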; details: S. cerevisiae sgs1 mgt1 strain, stronger effect = higher value
# Method in brief: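 Inhibition of yeast growth, normalised to vehicle-treated controls, is reported for a strain bearing genetic alterations in DNA damage repair.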
# [9] = NCI Yeast Anticancer Drug Screen. Data for the CLN2oe strain (AID 163);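 also: 0% = growth of vehicle-only control cultures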; details: S. cerevisiae CLN2oe strain, stronger effect = higher value
# Method in brief: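 First, the altered yeast strain was treated with each compound; second, its growth was measured; finally, inhibition was derived by comparison with vehicle controls.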
# [10] = NCI Yeast Anticancer Drug Screen. Data for the cln2 rad14 strain (AID 165);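 also: 0% = growth equal to vehicle treated cultures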; details: S. cerevisiae cln2 rad14 strain, stronger effect = higher value
# Method in brief: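 Test compounds were added to cln2 rad14 yeast cultures; inhibition of growth was then determined by comparison with vehicle treatment.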
# [11] = NCI Yeast Anticancer Drug Screen. Data for the bub3 strain (AID 167); details: S. cerevisiae bub3 mutant strain, stronger effect = higher value
# Method in brief: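 Whole-cell yeast assay. The mutant strain was incubated with compounds, and growth inhibition was determined by comparison with vehicle-treated cells.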
# [12] = NCI Yeast Anticancer Drug Screen. Data for the wt2 strain (AID 169);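 also: 0% = growth of vehicle-treated yeast cultures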; details: S. cerevisiae wt2 strain growth inhibition, stronger effect = higher value
# Method in brief: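 The panel's yeast strains carry defined changes in DNA repair or cell cycle genes. Each strain is grown with compound, and growth loss is scored relative to vehicle.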
# [13] = NCI Yeast Anticancer Drug Screen. Data for the mlh1 strain (AID 171);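 also: 0% = growth of vehicle-treated control cultures of the same strain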; details: S. cerevisiae mlh1 strain growth inhibition, stronger effect = higher value
# Method in brief: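 Inhibition values reflect reduced yeast growth in the presence of compound, referenced to vehicle controls, using a strain chosen for its alteration in DNA repair or cell cycle control.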
# [14] = NCI Yeast Anticancer Drug Screen. Data for the sgs1 strain (AID 173);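 also: 0% = growth of vehicle-only control cultures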; details: S. cerevisiae sgs1 mutant, stronger effect = higher value
# Method in brief: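 Vehicle-treated cultures served as reference for growth inhibition of a yeast strain altered in DNA damage repair or cell cycle control after compound exposure.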
# [15] = NCI Yeast Anticancer Drug Screen. Data for the mlh1 rad18 strain (AID 175); details: S. cerevisiae mlh1 rad18 strain growth inhibition, stronger effect = higher value
# Method in brief: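 Inhibition values reflect reduced growth of mutant yeast versus vehicle-treated controls following compound exposure; the mutations affect DNA damage repair.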
# [16] = NCI Yeast Anticancer Drug Screen. Data for the rad18 strain (AID 177); details: S. cerevisiae rad18 mutant growth inhibition, stronger effect = higher value
# Method in brief: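 Steps: expose repair-mutant yeast to compound; measure growth; express as inhibition relative to vehicle control.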
# [17] = at 5.0 µM (retest, dose inferred, filed as 0.5)
# [18] = at 50.0 µM (retest, dose inferred, filed as 5.0)
structure (smiles),measurement,setting,value
O=C(NNc1ccccc1)C(O)C(O)C(O)C(O)C(O)CO (stereo not drawn),growth inhibition,[1]; at 1.2 µM,3% (inactive)
same,growth inhibition,[1]; at 3.7 µM,11% (inactive)
same,growth inhibition,[1]; at 11.0 µM,29% (inactive)
same,growth inhibition,[1]; at 33.0 µM,53% (inactive)
same,growth inhibition,[1]; at 100.0 µM,93% (active)
same,growth inhibition,[2]; at 1.2 µM,4% (inactive)
same,growth inhibition,[2]; at 3.7 µM,12% (inactive)
same,growth inhibition,[2]; at 11.0 µM,31% (inactive)
same,growth inhibition,[2]; at 33.0 µM,52% (inactive)
same,growth inhibition,[2]; at 100.0 µM,70% (active)
same,growth inhibition,[3]; at 1.2 µM,9% (inactive)
same,growth inhibition,[3]; at 3.7 µM,29% (inactive)
same,growth inhibition,[3]; at 11.0 µM,43% (inactive)
same,growth inhibition,[3]; at 33.0 µM,64% (inactive)
same,growth inhibition,[3]; at 100.0 µM,86% (active)
same,growth inhibition,[4]; at 1.2 µM,6% (inactive)
same,growth inhibition,[4]; at 3.7 µM,12% (inactive)
same,growth inhibition,[4]; at 11.0 µM,23% (inactive)
same,growth inhibition,[4]; at 33.0 µM,50% (inactive)
same,growth inhibition,[4]; at 100.0 µM,88% (active)
same,growth inhibition,[5]; at 1.2 µM,5% (inactive)
same,growth inhibition,[5]; at 3.7 µM,7% (inactive)
same,growth inhibition,[5]; [17],24% (inactive) and 10% (inactive)
same,growth inhibition,[5]; at 11.0 µM,21% (inactive)
same,growth inhibition,[5]; at 33.0 µM,40% (inactive)
same,growth inhibition,[5]; [18],48% (inactive) and 56% (inactive) and 87% (active)
same,growth inhibition,[5]; at 50.0 µM,91.7% (active) and 24.9% (inactive) and 57.1% (inactive)
same,growth inhibition,[5]; at 100.0 µM,84% (active)
same,growth inhibition,[6]; at 1.2 µM,-2% (inactive)
same,growth inhibition,[6]; at 3.7 µM,2% (inactive)
same,growth inhibition,[6]; [17],-5% (inactive) and 6% (inactive) and 1% (inactive)
same,growth inhibition,[6]; at 11.0 µM,31% (inactive)
same,growth inhibition,[6]; at 33.0 µM,52% (inactive)
same,growth inhibition,[6]; [18],39% (inactive) and 48% (inactive) and 87% (active)
same,growth inhibition,[6]; at 50.0 µM,51.7% (inactive) and 26.8% (inactive) and 80.2% (active)
same,growth inhibition,[6]; at 100.0 µM,82% (active)
same,growth inhibition,[7]; at 1.2 µM,0% (inactive)
same,growth inhibition,[7]; at 3.7 µM,-1% (inactive)
same,growth inhibition,[7]; at 11.0 µM,8% (inactive)
same,growth inhibition,[7]; at 33.0 µM,20% (inactive)
same,growth inhibition,[7]; at 100.0 µM,59% (inactive)
same,growth inhibition,[8]; [17],-10% (inactive) and 9% (inactive) and 13% (inactive)
same,growth inhibition,[8]; [18],35% (inactive) and 52% (inactive) and 71% (active)
same,growth inhibition,[8]; at 50.0 µM,78.5% (active) and 54.9% (inactive) and 60.7% (inactive)
same,growth inhibition,[9]; at 1.2 µM,-2% (inactive)
same,growth inhibition,[9]; at 3.7 µM,3% (inactive)
same,growth inhibition,[9]; at 11.0 µM,22% (inactive)
same,growth inhibition,[9]; at 33.0 µM,52% (inactive)
same,growth inhibition,[9]; at 100.0 µM,76% (active)
same,growth inhibition,[10]; [17],4% (inactive) and 3% (inactive)
same,growth inhibition,[10]; [18],54% (inactive) and 48% (inactive) and 81% (active)
same,growth inhibition,[10]; at 50.0 µM,54.4% (inactive) and 55.3% (inactive) and 78.8% (active)
same,growth inhibition,[11]; at 1.2 µM,-3% (inactive)
same,growth inhibition,[11]; at 3.7 µM,0% (inactive)
same,growth inhibition,[11]; [17],-1% (inactive) and 10% (inactive) and 14% (inactive)
same,growth inhibition,[11]; at 11.0 µM,33% (inactive)
same,growth inhibition,[11]; at 33.0 µM,75% (active)
same,growth inhibition,[11]; [18],38% (inactive) and 79% (active) and 90% (active)
same,growth inhibition,[11]; at 50.0 µM,96.8% (active) and 45.6% (inactive) and 87.4% (active)
same,growth inhibition,[11]; at 100.0 µM,92% (active)
same,growth inhibition,[12]; at 1.2 µM,2% (inactive)
same,growth inhibition,[12]; at 3.7 µM,12% (inactive)
same,growth inhibition,[12]; at 11.0 µM,28% (inactive)
same,growth inhibition,[12]; at 33.0 µM,39% (inactive)
same,growth inhibition,[12]; at 100.0 µM,80% (active)
same,growth inhibition,[13]; at 1.2 µM,4% (inactive)
same,growth inhibition,[13]; at 3.7 µM,2% (inactive)
same,growth inhibition,[13]; at 11.0 µM,22% (inactive)
same,growth inhibition,[13]; at 33.0 µM,44% (inactive)
same,growth inhibition,[13]; at 100.0 µM,91% (active)
same,growth inhibition,[14]; at 1.2 µM,2% (inactive)
same,growth inhibition,[14]; at 3.7 µM,10% (inactive)
same,growth inhibition,[14]; at 11.0 µM,37% (inactive)
same,growth inhibition,[14]; at 33.0 µM,67% (inactive)
same,growth inhibition,[14]; at 100.0 µM,94% (active)
same,growth inhibition,[15]; [17],23% (inactive) and 28% (inactive) and 26% (inactive)
same,growth inhibition,[15]; [18],85% (active) and 87% (active) and 93% (active)
same,growth inhibition,[15]; at 50.0 µM,86.9% (active) and 85.9% (active) and 95.2% (active)
same,growth inhibition,[16]; at 1.2 µM,5% (inactive)
same,growth inhibition,[16]; at 3.7 µM,13% (inactive)
same,growth inhibition,[16]; at 11.0 µM,39% (inactive)
same,growth inhibition,[16]; at 33.0 µM,67% (inactive)
same,growth inhibition,[16]; at 100.0 µM,92% (active)

# Reference: PubChem BioAssay (NCI)
